Reference: PubChem BioAssay (EPA / NIEHS)
Activity calls are given as the source filed them. Rule for the calls: active = hit-call score of the fitted dose curve at least 0.9, where 1 is the maximum; inactive = score below 0.9.

What follows are molecules tested on Matrix Metallopeptidase 1 (MMP1), MMP1 (gene 4312) (assay: BSK_MyoF_MMP1: BioMAP Diversity Plus: MyoF Assay for Matrix Metallopeptidase 1 (MMP1) Biomarker Activity (AID 2284268)). Conditions: primary human lung fibroblasts.
Procedure: BSK_MyoF is a cell-based, multiplexed-readout assay that uses lung fibroblasts, […], with measurements taken at 24 hours after chemical dosing in a microplate: 96-well plate.BSK_MyoF_MMP1 is an assay component measured in the BSK_MyoF assay. It measures […] antibody related to regulation of gene expression using ELISA technology.Data from the assay component BSK_MyoF_MMP1 was analyzed at the endpoint, BSK_MyoF_MMP1, in the positive analysis fitting direction relative to DMSO as the negative control and baseline of activity. Using a type of binding reporter, gain or loss-of-signal activity can be used to understand protein changes. To generalize the intended target to other relatable targets, this assay endpoint is annotated to the 'protease' intended target family, where the subfamily is 'matrix metalloproteinase'.
The levels of cell surface (or secreted, indicated by the prefix "s") biomarker endpoints were measured by ELISA. Overt cytotoxicity to cells in confluent adherent cultures (all systems other than the BT system) was assessed by measuring total protein levels using sulforhodamine B (SRB) staining in parallel cultures at the time of biomarker measurements, indicated as SRB endpoints. For proliferation assays for adherent cell types, individual cell types are cultured at sub-confluence and relative cell numbers quantified by SRB staining at time points optimized for each system (48 h: 3C and CASM3C systems; 72 h: BT and HDF3CGF systems; 96 h: SAg system). SRB was performed by staining cells with 0.1% SRB after fixation with 10% TCA and reading wells at 560 nm.Viability and proliferation of PBMC (T cells) was quantified by Alamar Blue reduction for the SAg and BT systems. For PBMC viability (referred to as PBMC Cytotoxicity within the assay endpoint names), cells were plated (75,000/well in a 96-well plate) and then chemical samples added for 1 h before addition of activators, SEB and TSST-1 (20 ng/mL final concentration each). Cells were incubated for 90 h. Then, Alamar Blue (20 uL/well) (Invitrogen, Cat DAL1100) was added for 6 h, and the plates were read with a fluorescence microplate reader at 546/580 nm (excitation/emission). For PBMC proliferation, cells were plated and activated as above but incubated for only 16 h prior to addition of Alamar Blue. Plates were read after 6 h.

Row | SMILES | AC50 | outcome
1 | CN(C)C(=S)SC(=S)N(C)C | 29.4 µM (active) | –
2 | IC(I)I | – | inactive
3 | CC(=O)Nc1ccc(C(=O)CCl)cc1 | – | inactive
4 | O=C1OC2(c3ccccc31)c1ccc(O)c(Br)c1Oc1c2ccc(O)c1Br | – | inactive
5 | O=C1OC[C@H](Cc2cccc(O)c2)[C@H]1Cc1cccc(O)c1 | – | inactive
6 | c1ccc2cc(Nc3ccc(Nc4ccc5ccccc5c4)cc3)ccc2c1 | – | inactive
7 | c1ccc(CCc2ccccc2)cc1 | – | inactive
8 | C=C(C)C(=O)OCCOCCOCCOCCOC(=O)C(=C)C | – | inactive
9 | CC(C)(C)CC(C)(C)c1ccc(OCCOCC[N+](C)(C)Cc2ccccc2)cc1 | – | inactive
10 | CC(=O)c1c(C)c([N+](=O)[O-])c(C(C)(C)C)c([N+](=O)[O-])c1C | – | inactive
11 | C=C(C)C(=O)OCC(CC)(COC(=O)C(=C)C)COC(=O)C(=C)C | 5.25 µM (active) | –
12 | CC1(C)C2=CCCC(C)(C)[C@]23CC[C@H]1C3 | 31.2 µM (active) | –
13 | CS(=O)(=O)c1ccc(C2=C(c3ccccc3)C(=O)OC2)cc1 | – | inactive
14 | CCCCOC(=O)CCCCCCCC(=O)OCCCC | – | inactive
15 | CCCCN(CCCC)C(=O)N(CCCC)CCCC | 7.64 µM (active) | –
16 | COc1ccc(CCN2CCC(Nc3nc4ccccc4n3Cc3ccc(F)cc3)CC2)cc1 | 3.79 µM (active) | –
17 | O=C1c2ccccc2C(=O)c2c(O)ccc(O)c21 | 3.25 µM (active) | –
18 | CCCCCC(C=O)=Cc1ccccc1 | 28.4 µM (active) | –
19 | CC(=O)C1(C)CC2=C(CCCC2(C)C)CC1C (stereo not drawn) | 4.66 µM (active) | –

Row | SMILES | AC50 | outcome
20 | CC(C)(N=C=O)c1cccc(C(C)(C)N=C=O)c1 | – | inactive
21 | CCC(C)c1cc([N+](=O)[O-])cc([N+](=O)[O-])c1OC(=O)OC(C)C (stereo not drawn) | 20 µM (active) | –
22 | C[C@@H]1CCN(C(=O)[C@H](CCCN=C(N)N)NS(=O)(=O)c2cccc3c2NC[C@H](C)C3)[C@@H](C(=O)O)C1 | – | inactive
23 | C=C(C)C(=O)OCCOCCOCCOC(=O)C(=C)C | – | inactive
24 | COc1ccc(OC)c(N=Nc2c(O)ccc3ccccc23)c1 | 10.3 µM (active) | –
25 | CC(C=O)Cc1ccc(C(C)(C)C)cc1 (stereo not drawn) | – | inactive
26 | CN(C)C(=O)Nc1ccc(Oc2ccc(Cl)cc2)cc1 | – | inactive
27 | Oc1c(Cl)cc(Cl)c(Cl)c1Cc1c(O)c(Cl)cc(Cl)c1Cl | 0.198 µM (active) | –
28 | CCN(CC)C(=O)N(CC)CC | – | inactive
29 | COc1cc(Cl)c(OC)cc1N | – | inactive
30 | C1=CC2C3C=CC(C3)C2C1 (stereo not drawn) | – | inactive
31 | c1ccc(Oc2ccccc2)cc1 | – | inactive
32 | CC=Cc1ccc(OCC)c(O)c1 | – | inactive
33 | CCCCCCCCCCCCCCCC(=O)OC/C=C(C)/C=C/C=C(C)/C=C/C1=C(C)CCCC1(C)C | – | inactive
34 | CN(c1nccc(=O)[nH]1)C1CCN(c2nc3ccccc3n2Cc2ccc(F)cc2)CC1 | – | inactive
35 | C=C(C)[C@H]1CC=C(C)C(=O)C1 | – | inactive
36 | Clc1cc(Cl)c(-c2c(Cl)c(Cl)cc(Cl)c2Cl)cc1Cl | 2.61 µM (active) | –
37 | Cc1cc(CCC(=O)OCCOCCOCCOC(=O)CCc2cc(C)c(O)c(C(C)(C)C)c2)cc(C(C)(C)C)c1O | – | inactive
38 | CSCCC=O | – | inactive
